# This is a sample that favours compounds with a hit; in the whole collection about 2.8% have one here.
# KDM5B inhibitor – Primary screen for KDM5B Histone Demethylases FDH-coupled qHTS; Lysine-specific demethylase 5B (Homo sapiens), Q9UGL1; KDM5B demethylase, FDH-coupled NADH fluorescence (FDH is formaldehyde dehydrogenase); Potency, µM (series often up to 57.7 µM), most hits filed as inhibitors; hit rate 2.6% among 220,000; AID 1347165, 2019; active = well fitted inhibition curve with a large enough effect; inconclusive = small, poorly fitted or top-dose-only effect; inactive = no such curve, though single readings can be large or run the other way; note: potency is the fitted concentration of half-maximal effect; 0% is about no effect; nearly all actives have a fitted effect of over 70% in size
#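 Coupled FDH/NAD⁺ fluorescence readout. KDM5BΔAP 200 nM final; compound titration, 10 min RT preincubation; substrate mix 12.5 µM H3K4me3, 25 µM 2-OG, 50 µM Fe(II), 100 µM ascorbate, 0.25 mM NAD⁺, 0.25 U/mL FDH; ΔRFU over 30 min.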
# IP6K1 inhibitor – Primary qHTS assay for small molecule inhibitors of Inositol hexaphosphate kinase 1 (IP6K1); Inositol hexakisphosphate kinase 1 (Homo sapiens), Q92551; IP6K1 kinase, ADP-Glo luminescence, 2 h; stronger effect = lower value; activity change, % (series mostly up to about 58 µM); hit rate 0.81% among 140,000; AID 1645851, 2021; in the data active = activity change below about -25%; note: % is set by controls: 0 for no effect and ±100 for the full control effect
#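 ADP-Glo luminescence measures ADP made by human IP6K1 during a 2 h RT reaction with ATP/IP6 (mix at 1.3 mM/130 uM); top library doses 57.5 and 19.1 uM final.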
# Numbers without * were called inactive; i = inactive; ? = inconclusive; / = no result given.
SMILES,KDM5B inhibitor,IP6K1 inhibitor
Cc1cccc(CNC(=O)c2noc(-c3ccc4c(c3)OCO4)n2)c1,?,-3
O=C1CCN(CC(O)COc2ccccc2)c2ccc(F)cc2CN1C1CC1 (configuration not stated),/,-3
CCOC(=O)CCCOc1cccn2c(=O)c(-c3cc(C)n(-c4ccccc4)n3)c(C)nc12,25µM*,-4
COCCCNc1ccc2nnc(-c3ccc(C)cn3)n2n1,40µM*,-10
CC(C)C(NC(=O)c1cccc(C#N)c1)C(=O)N1CCN(c2ccccn2)CC1 (configuration not stated),?,8
COc1ccc(F)c(CN2CCCC3(CCN(c4cc(C)nc(N)n4)C3)C2)c1 (configuration not stated),?,-4
Cc1cn2nc(C(=O)NCc3ccccc3F)cc2c(N2CCCC2)n1,25µM*,0
COc1ccc(N2CCN(C(=O)CCc3ccnc(N4CCOCC4)c3)CC2)cc1,?,14
Cc1ccccc1-c1cnc2[nH]cc(CC(=O)NCCN(C)C)c2c1,35µM*,-15
Cc1ccc(C(=O)N2CCN(C(=O)c3nnn4c3COC(c3ccc(F)cc3)C4)CC2)cc1C (configuration not stated),i,0
COc1ccc(OC)c(/C=C(/C#N)C(=O)C(C)(C)C)c1,i,/
CC(NC(=O)c1ccc(SC(F)(F)F)cc1)c1ccncc1 (configuration not stated),i,/
COc1ccc(C(=O)NCc2cccc(OC)c2)cc1,i,/
Cc1cccnc1CN(C)C(=O)c1ccc2nc(-c3ccccc3)cn2c1,28µM*,-14
O=C(NCc1nnc2cc(-c3nc(C4CC4)no3)ccn12)c1ccccc1F,8.9µM*,11
N#Cc1ccc(S(=O)(=O)N2CCc3c(nc(-c4ccc(F)cc4)[nH]c3=O)C2)cc1,i,5
CNC(=O)CN(Cc1cccs1)[C@@H]1C[C@@H]2CO[C@H](C(C)C)C[C@@H]2C1,/,27
COc1cccc(CC(=O)NCc2nnc3cc(-c4nc(C(C)C)no4)ccn23)c1,28µM*,1
CCOc1ccc(-c2ccnc(N3CCC(NC(C)=O)CC3)n2)cc1C(=O)O,32µM*,-8
COc1ccc(-c2ccnc(N[C@H]3CO[C@H]4[C@@H]3OC[C@@H]4NS(=O)(=O)c3cccs3)n2)cc1,14µM*,-7
CCc1noc(-c2ccn3c(CNC(=O)C4CCCC4)nnc3c2)n1,i,40
O=c1c2nc(-c3ccccc3)ccc2ncn1-c1ccc(F)cc1F,?,2
O=C(Cc1ccccc1)N1CCC2(CC1)CN(c1ncccn1)CC2CO (configuration not stated),22µM*,19
O=C(Nc1cnc(-c2cccc(Cl)c2)nc1)c1cc(F)cc(F)c1,25µM*,4
COc1ccc(-c2ccnc(N[C@H]3CO[C@H]4[C@@H]3OC[C@@H]4NC(=O)Nc3cccc(C#N)c3)n2)cc1,25µM*,-3
SMILES,KDM5B inhibitor,IP6K1 inhibitor
COc1cc2c(cc1OC)C(C[C@H]1CN(C(=O)c3ccc(F)cc3)CC[C@H]1CC(=O)O)=NCC2,i,-1
Cc1cccc(Cn2c(-c3ccccc3)nc3ccccc32)c1,?,-19
O=C(NC1CCCCCC1)c1nc2sccn2c1-c1cccnc1,/,27
Cn1nc(C(=O)Oc2cc(Cl)ccc2Cl)c2ccccc2c1=O,i,/
COc1ccc(-c2cc(C(=O)NCC[S+](C)(=O)[O-])c3c(c2)N(C)CCO3)cn1,32µM*,-22
O=C1CN([S+](=O)([O-])c2ccc(F)cc2)CC(O)CN1CCOc1ccccc1 (configuration not stated),/,-8
COc1cccc(CC(=O)N2CCC3(CC2)CN(c2ncccn2)CC3CO)c1 (configuration not stated),?,5
Cn1c2c(c3ccccc31)CN(C(=O)NC1CCCCC1)CC2,?,3
O=C([C@H]1CCCN1C(=O)c1cccc(Cl)c1)N1CCC(N2CCOC2=O)CC1,/,-6
O=C(NCCN1CCOCC1)c1ccc2nccn2c1,/,17
O=C(CC(Sc1n[nH]c(-c2ccc(F)cc2)n1)c1ccc(F)cc1)NCc1cccnc1 (configuration not stated),i,/
CNC(=O)CCc1ccnc(N2CCCC2)c1,?,-13
CNC(=O)c1cc(C2CC2)nc2onc(C3CCN(C(=O)c4ccc(C)cc4)C3)c12 (configuration not stated),/,-4
Cc1nn(-c2ccccc2)c2c1C(C1CC1)N(C1CCN(C(=O)c3ccccc3F)C1)C2=O (configuration not stated),/,0
O=C(c1ccc(-c2cccs2)cc1)N1CCC(C(=O)N2CCOCC2)CC1,/,-7
CCCc1noc(-c2cccn3c(CNC(=O)C4CC4)nnc23)n1,25µM*,-2
CN(C)c1ncc2c(n1)C(C)(C(=O)Nc1ccc(Cl)cc1)CCC2 (configuration not stated),35µM*,-12
O=C1CC(c2ccccc2)N(C(=O)CNC(=O)c2ccc3cc[nH]c3c2)CCCCCN1 (configuration not stated),25µM*,-7
O=C(NC1CCN(Cc2ccccc2)CC1)C1(CCO)CCN(c2ncccn2)C1 (configuration not stated),?,7
COc1ccc(CC(=O)N2CCC(Nc3nccnc3OC)CC2)cc1,28µM*,11
Cc1ccc(C(=O)N2CCC(C(=O)N3CCC(c4ccccc4)CC3)CC2)cc1,/,25
COCC(=O)N1CCC(Oc2ccccc2C(=O)N2CCN(c3ccccn3)CC2)CC1,?,29
CN(CC(=O)N1CCCn2nc(-c3cccc(C(F)(F)F)c3)cc2C1)S(=O)(=O)c1ccc2c(c1)oc(=O)n2C,/,5
O=C(NCCc1ccc(Cl)cc1)c1nc(-c2cccnc2)c2cnccn12,25µM*,8
c1csc(-c2nc(N3CCOCC3)c3ccccc3n2)c1,i,/
SMILES,KDM5B inhibitor,IP6K1 inhibitor
O=C(NCCc1ccc(Cl)cc1)c1nc(-c2cccc(F)c2)n2c1CCCCC2,i,4
Cc1cc(F)ccc1-c1cccc(COc2cnc3c(ccn3CC(=O)O)c2)c1,?,-21
Cc1cc(C)n2nc(C(=O)N3CCC4(CC3)C(=O)Nc3ccccc34)cc2n1,28µM*,8
c1cc(-c2ccc3c(c2)OCCCO3)n2nc(C3CCC3)nc2n1,16µM*,0
CCOC(=O)c1cccnc1N1C[C@H]2OC(=O)N(Cc3ccccn3)[C@H]2C1,28µM*,17
CC1(CCCCN2CCOCC2)COc2ccc(C(=O)NCc3ccccc3)cc2N1 (configuration not stated),40µM*,-2
COCCN1C(=O)CS(=O)C12CCN(C(=O)c1ccc3cc[nH]c3c1)CC2 (configuration not stated),18µM*,-8
O=C(c1n[nH]c2c1CCCCCC2)N1CCc2c(nc3cc(-c4ccccc4)[nH]n3c2=O)C1,?,54
CC(C)NC(=O)C1CCCN(c2nccc(Nc3ccccc3F)n2)C1 (configuration not stated),/,7
O=C(Nc1ccc(F)c(F)c1)N1CCc2c(c3ccccc3n2CC2CC2)C1,22µM*,-7
Cc1ccc(Nc2ccnc(N3CCC(C(=O)N4CCN(c5ncccn5)CC4)CC3)n2)cc1,/,-4
O=C(NCC(F)(F)F)c1ccc2nc(-c3ccncc3)oc2c1,/,27

# Screening data as filed in PubChem.
